Test results: PubChem BioAssay AID504909 (Southern Research Specialized Biocontainment Screening …, 2011)
Results with a measured potency or affinity are listed apart. Active and inactive are the calls of the source. How the calls were made is not given here.

Test: Vero cell cytotoxicity, dose response, cytotoxicity control for M. tuberculosis growth inhibitor project, Vero cells, purified and synthesized compounds, set 5 (AID 504909)

SMILES | outcome
COc1cccc(NC(=O)CSc2nc3c(c(=O)[nH]2)CCC3)c1 | inactive
CC1CCN(C(=O)C2CCN(c3nnc(-n4cccc4)s3)CC2)CC1 | inactive
Cc1cccc(/C=C/C(=O)c2ccc([N+](=O)[O-])o2)c1 | inactive
Cc1cnc(SCC(=O)NC2CCCCC2)[nH]c1=O | inactive
Cc1nc(SCC(=O)NCCC(C)C)[nH]c(=O)c1C | inactive
CCC(Sc1nc2c(c(=O)[nH]1)CCC2)C(=O)Nc1cccc(OC)c1 (configuration not stated) | inactive
Cc1nc(SCc2ccccc2Cl)[nH]c(=O)c1C | inactive
CN1CCC(NC(=O)CSc2nc3ccccc3c(=O)[nH]2)CC1 | inactive
Cc1nc(SCC(=O)NC2CCCCC2)[nH]c(=O)c1C | inactive
CC(C)NC(=O)CSc1nc2ccccc2c(=O)[nH]1 | inactive
Cc1c[nH]c(=S)[nH]c1=O | inactive
O=C(CSc1ncccn1)NC1CCCCC1 | inactive
CC(C)CCNC(=O)CSc1nc2c(c(=O)[nH]1)CCC2 | inactive
O=C(CSc1ccccn1)NC1CCCCC1 | inactive
Cc1[nH]c(=S)[nH]c(=O)c1C | inactive
NC(=O)CSc1nc2ccccc2c(=O)[nH]1 | inactive
Cn1c(SCC(=O)NC2CCCCC2)nc2ccccc2c1=O | inactive
CC[N+](C)(CC)CCCCOc1ccc2c(c1)C(=O)c1cc(OCCCC[N+](C)(CC)CC)ccc1-2 | inactive
NC(=O)c1cnccn1 | inactive
Cc1cc(=O)[nH]c(SCC(=O)NC2CCCCC2)n1 | inactive
Nc1cc(=O)[nH]c(SCC(=O)NC2CCCCC2)n1 | inactive
Cc1cc(=O)[nH]c(=S)[nH]1 | inactive
NC[C@H]1O[C@H](O[C@H]2[C@H](O)[C@@H](O[C@H]3O[C@H](CO)[C@@H](O)[C@H](N)[C@H]3O)[C@H](N)C[C@@H]2N)[C@H](O)[C@@H](O)[C@@H]1O | inactive
O=C(CSc1nc2c(c(=O)[nH]1)CCC2)NC1CCCCC1 | inactive
Nc1c(C(=O)NC2CCCCC2)nsc1C(=O)OCC(=O)NC1CCCCC1 | inactive
CC(C)CCNC(=O)CSc1nc2ccccc2c(=O)[nH]1 | inactive
O=C(CSc1nc2ccccc2c(=O)[nH]1)NCc1ccc(Cl)cc1 | inactive
